The list is not random: actives were taken first. Their share in the collection is about 3.4%.
TEAD-YAP inh = TEAD-YAP interaction inhibition, primary screen, TEAD-YAP interaction inhibitor project, luminescence, HEK-TIYL cells | TEAD-Gal4/YAP UAS-luciferase luminescence | inhibition, % at 9.12 µM | actives 1.4% (n = 640,000); in the data active = inhibition above about 32%;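 also: 0% = median of test compound wells and 100% = reference inhibitor wells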
GPR151 ag = activators of human GPR151, primary screen, cell-based, PathHunter beta-arrestin, luminescence; activation, % at 11.2 µM; AID 1508602, 2020; PathHunter beta-arrestin GPR151 cells; actives 1% (n = 650,000); in the data active = activation above about 4.9%;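 also: 0% = median of compound wells and 100% = cells with positive control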
FBW7 act = FBW7 E3 ligase activators, primary screen, biochemical, AlphaScreen, human | AlphaScreen FBW7–phospho-cyclin E peptide binding, activator screen | normalized activity (activation), % at 26.1 µM | actives 0.13% (n = 650,000) | AID 1259310, 2017; in the data active = normalized activity above about 1.9%;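 also: purified mutant Fbw7 with reduced substrate affinity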
MITF primary = MITF inhibitors, primary screen, biochemical, AlphaScreen, human | Microphthalmia-associated transcription factor (Homo sapiens), O75030 | AlphaScreen MITF homodimerization, bead proximity signal | inhibition, % at 2.6 µM | actives 0.91% (n = 650,000); in the data active = inhibition above about 50%;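 also: 0% = vehicle wells with protein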
Target sequence (O75030 whole entry, looked up): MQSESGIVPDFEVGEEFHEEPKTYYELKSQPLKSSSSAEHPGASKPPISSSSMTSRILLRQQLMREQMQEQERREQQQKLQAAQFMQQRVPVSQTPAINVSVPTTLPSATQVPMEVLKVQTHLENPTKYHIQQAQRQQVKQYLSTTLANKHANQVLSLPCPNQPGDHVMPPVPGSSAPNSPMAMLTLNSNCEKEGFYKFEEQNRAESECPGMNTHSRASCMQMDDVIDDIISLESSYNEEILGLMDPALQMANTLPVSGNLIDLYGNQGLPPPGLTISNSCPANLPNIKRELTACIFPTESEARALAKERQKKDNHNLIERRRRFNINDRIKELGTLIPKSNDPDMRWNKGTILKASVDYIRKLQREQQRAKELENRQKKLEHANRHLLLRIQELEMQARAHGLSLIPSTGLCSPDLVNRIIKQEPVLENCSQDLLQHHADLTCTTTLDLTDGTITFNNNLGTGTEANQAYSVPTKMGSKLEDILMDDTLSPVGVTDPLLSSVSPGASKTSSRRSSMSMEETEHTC
The depositor's hits bear a star.

SMILES	TEAD-YAP inh	GPR151 ag	FBW7 act	MITF primary
CC(=O)c1cccc(NS(=O)(=O)c2ccc3c(c2)CCN3C(=O)CCC(=O)O)c1	0	0	0	23
O=C1NC(=O)N(c2cccc(Cl)c2)C(=O)/C1=C/c1ccc([N+](=O)[O-])o1	7	0	0	75*
O=C(COC(=O)CN1C(=O)C2CC=CCC2C1=O)Nc1nc(-c2ccc(F)cc2)cs1 (configuration not stated)	-11	-3	0	8
COc1ccc(NC(=O)CSc2nc3ccccc3o2)cc1OC	33*	-2	0	1
O=C(Nc1ccc2c(c1)N(C(=O)C1CCCO1)CC2)c1cc2ccccc2oc1=O (configuration not stated)	57*	-1	0	-5
O=C(Cc1ccccc1)NCCCc1nc2ccccc2[nH]1	0	0	0	-5
COc1cc(N)c(-c2nc3ccccc3[nH]2)cc1OC	46*	-7	1	16
COc1cc(CNc2ccnc3c(-c4cccc(F)c4)cnn23)cc(OC)c1OC	4	1	1.9*	9
Cc1ccnc(NC(=O)C2C3C=CC(C3)C2C(=O)O)c1 (configuration not stated)	1	0	0	4
CCN(CC)C(=O)C1CCCN(c2nc(NCCc3ccc(OC)cc3)c3ncn(C(C)C)c3n2)C1 (configuration not stated)	8	1	0	15
Cc1cccc(N(C)C(=O)Cc2noc3ccccc23)c1	19	-1	0	-3
COc1ccc(C(=O)Nn2c(SCC(=O)N3CCCC3)nc3ccccc3c2=O)cc1	78*	0	0	3
CN(C)c1ccc(Nc2nc(-c3ccccc3)cs2)cc1	43*	-7	0	38
CCN1CCN(Cc2ccc(NC(=O)Nc3cc(F)ccc3F)cc2)CC1	40*	-1	0	0
COCCn1c(C)nc2c(c1=O)c1nc3ccccc3nc1n2Cc1ccccc1	9	0	0	7
Cn1c(SCC(=O)N2CCCC2)nnc1-c1ccccc1O	58*	-1	0	24
CCn1c(=O)n(CC(=O)N2CCC(C(N)=O)CC2)c2cccnc21	7	1	0	-1
COc1cccc(N2C[C@@H]3C[C@@H](C#Cc4ccccc4)N4CCC[C@@]34C2=O)c1	-5	0	0	20
COc1cccc(/C=N/Nc2ncc(C)c(=O)[nH]2)c1O	87*	2	0	86*
Fc1cc(-c2nc(Nc3ccc(CN4CCCCC4)cc3)ncc2F)cc(N2CCOCC2)c1	92*	2	0	-9
Cc1cccc2c(=O)nc3n(c12)CC(O)=C3c1nc2ccccc2[nH]1	-5	0	0	2
CCN(CC)S(=O)(=O)c1ccc(-c2csc(=Nc3ccc(F)cc3)n2CCCO)cc1	39*	1	0	24
O=C(c1cc(-c2ccco2)[nH]n1)N1CCN(c2ncccn2)CC1	5	-1	1	-1
CC(Oc1cccc(Br)c1)C(=O)NN (configuration not stated)	-2	-1	0	16
CC(=O)NC(=S)Nc1ccc(Br)c(C)n1	-40	-3	0	9
SMILES	TEAD-YAP inh	GPR151 ag	FBW7 act	MITF primary
Cc1ccc(-c2nnc(Cc3ccccc3)o2)cc1	-58	-2	0	-10
COc1cc(NS(=O)(=O)c2ccc3c(c2)Cc2ccccc2-3)cc(OC)c1OC	42*	5	0	9
OCCNc1nc(Nc2nccc3ccccc23)nc2c1ncn2-c1ccsc1	58*	1	0	0
Nc1ncc(N=Nc2cc(C(=O)O)cc(C(=O)O)c2)s1	12	0	0	61*
O=C(COC(=O)C12CC3CC(CC(O)(C3)C1)C2)c1ccc(Br)cc1	5	3	0	1
COc1ccc(C)cc1N(CC(=O)Nc1cccc([N+](=O)[O-])c1)S(C)(=O)=O	13	-2	0	16
c1coc(-c2nnc(SCc3nc4ccccc4[nH]3)o2)c1	44*	-2	0	1
COc1ccc(S(=O)(=O)N2CCCc3ccccc32)cc1	58*	0	0	-8
CN(C)C(=O)C(=O)Nc1ccc(Cl)c(C(=O)N2CCC(Oc3ccc(Cl)cn3)CC2)c1	48*	0	0	4
CC(=O)CC(=O)Nc1cccc(Cl)c1	-11	1	0	10
C=CCn1c(C)cc(C2=NNC(=Nc3ccccc3OC)SC2)c1C	72*	1	0	-12
COc1ccc(C2=NN(C(=O)CSc3nnc(CNC(=O)c4ccco4)n3-c3cc(C)ccc3C)C(c3ccc(OC)cc3)C2)cc1 (configuration not stated)	-5	1	3.6*	-1
C[C@@H]1O[C@@H](OC[C@H]2OC(Oc3c(-c4ccc(O)c(O)c4)oc4cc(O)cc(O)c4c3=O)[C@H](O)[C@@H](O)[C@@H]2O)[C@H](O)[C@H](O)[C@H]1O (some centres not stated)	7	0	0	82*
N#CCCN(C(=O)CCl)c1cccc(Cl)c1	74*	0	0	3
O=[N+]([O-])c1ccccc1NC(=S)N/N=C/c1ccc(O)c(O)c1O	49*	1	-1	57*
O=C(Nc1ccccc1I)c1ccc(F)cc1	-14	-2	1	-9
NNC(=O)/C(=C\c1cccs1)NC(=O)c1ccccc1	33*	0	0	2
Cc1ccc(-c2nc(-c3cccnc3)no2)c(Cl)c1	22	-2	0	1
CC1(C)C(c2cccs2)=[N+]([O-])C2(CCCCCC2=O)N1O (configuration not stated)	4	1	0	8
O=C(COC(=O)c1cc([N+](=O)[O-])ccc1NCCO)Nc1ccc(F)cc1	11	1	0	-38
Cc1noc(C)c1-c1nc(NCc2nc3ccccc3[nH]2)c2[nH]cnc2n1	2	-2	0	9
COc1ccccc1C(=O)N/N=C/c1c(O)ccc2ccccc12	37*	1	0	12
COc1ccc(-c2nc(NCCc3ccc(O)cc3)c3ncn(C4CCCCC4)c3n2)cc1	4	-1	0	19
Cc1cc(C(=O)NN=C2C3CC4CC(C3)CC2C4)c2ccccc2n1	47*	-1	0	0
Oc1ccccc1/C=N\Nc1ccccn1	-70	1	-1	82*
SMILES	TEAD-YAP inh	GPR151 ag	FBW7 act	MITF primary
COc1ccc(C2=NN(C(=O)c3cc(OC)c(OC)c(OC)c3)C(c3ccc(OC)c(OC)c3)C2)cc1OC (configuration not stated)	21	2	0	2
CC1CCCC(N2CCN(C3CCN(Cc4ccccc4)CC3)CC2)C1 (configuration not stated)	12	0	0	34
O=C1CCCN1CCCNc1nc(Nc2cnccn2)nc2c1ncn2C1CCCCC1	35*	-2	0	6
COc1ccc(CC(=O)NCc2ccco2)cc1	8	4	0	8
COc1cccc(NC(=O)CNC(=O)c2nn(-c3ccc(OC)c(OC)c3)c(=O)c3ccccc23)c1	34*	-1	0	-1
COC(=O)c1ccccc1NC(=O)CN1C(=O)C(C)N(c2ccc(C)cc2)C1=O (configuration not stated)	45*	-2	0	3
CCn1ccc2ccc(OC)cc2c1=O	-10	-1	2.1*	16
N#Cc1ccccc1NC(=O)c1cc(Br)ccc1Cl	-2	-1	0	16
